Experimental data from article PMC4336329 (PLoS ONE, 2015).
The whole screen tested about 310,000 compounds, of which about 14,000 (4.5%) showed an effect of 50% or more. Effects have a minus sign here. This is one part of a sample in which strong results are shown more often than they occur.

biological target: human ether-à-go-go-related gene (hERG) potassium channel (human, UniProt Q12809); assay: primary screen, population patch clamp on CHO cells stably expressing hERG; higher = less effect of the substance
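Also: peak tail current of the secondary pulse compared with the same well before compound.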

Chain of human ether-à-go-go-related gene (hERG) potassium channel (Q12809 whole entry, looked up): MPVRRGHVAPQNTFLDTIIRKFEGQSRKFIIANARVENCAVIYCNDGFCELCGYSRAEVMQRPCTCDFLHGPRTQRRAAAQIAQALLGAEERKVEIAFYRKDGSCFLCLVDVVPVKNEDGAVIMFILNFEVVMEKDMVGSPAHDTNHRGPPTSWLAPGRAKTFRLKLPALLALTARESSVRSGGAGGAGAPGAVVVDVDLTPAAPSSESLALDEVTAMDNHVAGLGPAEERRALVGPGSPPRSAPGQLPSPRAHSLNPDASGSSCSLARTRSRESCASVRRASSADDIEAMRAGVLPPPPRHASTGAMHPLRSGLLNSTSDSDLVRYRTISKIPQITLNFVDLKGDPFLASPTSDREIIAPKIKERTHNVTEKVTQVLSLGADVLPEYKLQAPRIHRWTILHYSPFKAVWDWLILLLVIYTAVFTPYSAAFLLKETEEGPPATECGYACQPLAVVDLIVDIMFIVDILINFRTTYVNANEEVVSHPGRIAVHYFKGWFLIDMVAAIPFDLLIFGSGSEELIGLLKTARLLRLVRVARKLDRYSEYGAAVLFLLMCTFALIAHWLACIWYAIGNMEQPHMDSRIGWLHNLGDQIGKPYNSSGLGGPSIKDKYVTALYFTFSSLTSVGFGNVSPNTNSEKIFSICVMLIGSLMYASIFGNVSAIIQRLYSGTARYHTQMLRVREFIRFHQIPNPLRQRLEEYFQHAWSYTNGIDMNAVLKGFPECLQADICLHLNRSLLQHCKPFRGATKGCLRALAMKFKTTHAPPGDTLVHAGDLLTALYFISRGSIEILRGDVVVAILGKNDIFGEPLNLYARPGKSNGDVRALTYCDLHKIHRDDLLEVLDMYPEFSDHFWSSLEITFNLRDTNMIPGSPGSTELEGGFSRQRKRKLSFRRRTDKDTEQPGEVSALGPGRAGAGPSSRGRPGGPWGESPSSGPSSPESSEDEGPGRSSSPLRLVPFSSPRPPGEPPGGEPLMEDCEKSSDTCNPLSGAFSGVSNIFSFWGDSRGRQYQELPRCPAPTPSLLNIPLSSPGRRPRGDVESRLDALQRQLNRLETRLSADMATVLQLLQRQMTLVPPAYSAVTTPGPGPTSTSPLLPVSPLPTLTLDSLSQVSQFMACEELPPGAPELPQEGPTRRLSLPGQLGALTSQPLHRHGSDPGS

Row | SMILES | hERG current change (%, negative = inhibition) at 10uM [%]
1 | CNc1oc(-c2cccs2)nc1S(=O)(=O)c1ccccc1 | -18.7
2 | Cl.c1ccc(-c2nc(NCc3ccco3)c3ccccc3n2)cc1 | -33.4
3 | CCO.CCOC(=O)c1c(-c2ccccc2)oc2ccc(OC(C)C(=O)O)cc12 (stereo not shown) | -15
4 | CCN(CC)CCOC(=O)c1ccc(NC(=S)NC(=O)/C=C/c2ccco2)cc1 | -0.561
5 | CSc1ccc(S(=O)(=O)N2CCC(C(=O)NC3CC3)CC2)cc1 | -7.17
6 | CCc1ccccc1NC(=O)CN1CCN(C(=O)C2CCN(C(=O)/C=C/c3ccccc3)CC2)CC1 | -72.9
7 | Cc1ccc(-n2cc(C(=O)c3ccccc3O)cn2)cc1 | 19.8
8 | O=C(CNc1cccc2ccccc12)N/N=C/c1cccc(Oc2ccccc2)c1 | 18.2
9 | Cc1ccc(C(=O)c2ccc(C(F)(F)F)cc2)cc1 | 7.79
10 | Cl.Clc1ccc(OCCCN2CCc3ccccc3C2)c(Br)c1 | -34.8
11 | COc1ccc(C(=O)NNC(=O)c2ccncc2)cc1[N+](=O)[O-] | 25.2
12 | COc1ccc(NC(=O)Cn2c(=O)n(-c3ccccc3)c(=O)c3sccc32)c(OC)c1 | 0.835
13 | O=C(Cc1ccc(S(=O)(=O)N2CCCC2)s1)NC1CCCCCC1 | -31.4
14 | Cc1ccc(NC(=O)CSCc2ccco2)cc1 | 21.7
15 | Cc1nc(N2CCN(C(=O)c3ccco3)CC2)c2c3c(sc2n1)CCC3 | -54.8
16 | COc1ccccc1/C=C/C=N/n1c(-c2ccc(F)cc2)n[nH]c1=S | 6.25
17 | Cc1ccc(C)c(CN2C(=O)CSc3ccc(C(=O)N4CCCC4)cc32)c1 | -17
18 | CCN(CC)CCCOc1ccc(C)cc1Br | -69
19 | Cc1ccccc1CSCc1ccc(C(=O)NCCCN2CCOCC2)o1 | -47.6
20 | Cc1ccccc1-c1nc(CS(=O)CC(=O)NCCN2CCN(Cc3ccccc3)CC2)c(C)o1 (stereo not shown) | -58.7
21 | O=C(CSc1ncn[nH]1)Nc1cccc2ccccc12 | 3.88
22 | Cc1ccc(N2CCN(C(=O)c3cccc([N+](=O)[O-])c3)CC2)cc1Cl | -19.1
23 | O=C(c1ccccc1)N1CCN(Cc2c[nH]c3ccccc23)CC1 | -16.4

Row | SMILES | hERG current change (%, negative = inhibition) at 10uM [%]
24 | CCN1C(=O)C(CC(=O)Nc2ccc(OC)cc2)N(CCc2ccccc2)C1=S (stereo not shown) | -1.28
25 | O=C(CN1CCN(Cc2ccccc2)CC1)N/N=C/c1cccs1 | -22.9
26 | CC(=O)N1CCN(c2ccc(N=Cc3c(O)n(-c4ccc(Cl)cc4)c(=O)[nH]c3=O)cc2)CC1 | 1.55
27 | N#Cc1ccc(OCC(=O)N2CCN(S(=O)(=O)c3cccs3)CC2)cc1 | -72.1
28 | Cc1cccc(N2CCN(C(=S)NCCc3ccccc3)CC2)c1C | -5.03
29 | C=CCNC(=O)/C(=C\c1ccc(Br)cc1)NC(=O)c1ccccc1OC | -51.8
30 | COCCOC(=O)c1cc(C(=O)c2cc(F)ccc2O)coc1=N | 9.29
31 | CCCCOc1ccc(C(=O)N(CC)CC(=O)NCc2cccs2)cc1 | -19.1
32 | CCn1cc(CN2CCCC(C(=O)Nc3ccc(-c4cscn4)cc3)C2)c(C)n1 (stereo not shown) | -8.71
33 | CCCn1cc(CN2CCC(n3nccc3NC(=O)c3ccccc3)CC2)c(C)n1 | -11
34 | COc1ccc(C2/C(=C(/O)c3ccc(C)cc3)C(=O)C(=O)N2C)cc1 (stereo not shown) | -2.36
35 | CN(CCc1ccccn1)C(=O)c1cccnc1Oc1ccccc1 | 11.3
36 | CCOC(=O)C1(Cc2ccc(O)cc2)NC(c2ccccc2F)C2C(=O)N(C)C(=O)C21 (stereo not shown) | -2.04
37 | O=C(Cc1ccc(Br)cc1)N1CCN(c2ccc(F)cc2)CC1 | -49.9
38 | O=S(=O)(NCc1ccc(C(F)(F)F)cc1)c1ccc(-n2cnnn2)cc1 | -22.2
39 | O=C(O)COCC(=O)NC1CCN(Cc2ccccc2)CC1 | 12.5
40 | CCN(CC)CCn1c2c(c(SCC(=O)NCc3ccccc3)nc1=O)CCCC2 | -31.4
41 | Cc1cc(C)n2c3c(c(C#N)c2n1)CC(C)(C)OC3 | 2.81
42 | Cc1occc1-c1nnc(SCC(=O)Nc2ccccc2)n1CCc1ccccc1 | -67
43 | O=C(OCc1nnc(-c2ccccc2)o1)C1CC(=O)N(CCc2ccccc2)C1 (stereo not shown) | -31
44 | Cc1nnc(SCCn2c(N3CCCC(C)C3)nc3c2c(=O)n(C)c(=O)n3C)s1 (stereo not shown) | -5.21
45 | O=C(Cc1ccc([N+](=O)[O-])cc1)N/N=C/c1ccc([N+](=O)[O-])o1 | -64.7
46 | N#Cc1nc(-c2cccs2)oc1NCC1CCCO1 (stereo not shown) | -10

Row | SMILES | hERG current change (%, negative = inhibition) at 10uM [%]
47 | CCN(CCC(=O)Nc1cc(OC)cc(OC)c1)Cc1ccccc1 | -65.1
48 | CCn1c(NCc2cccc(OC)c2OC)nc2ccccc21 | -21
49 | Cc1c(CN2CCC(C(=O)Nc3cccc(-c4cccc(Cl)c4)c3)CC2)cnn1C | -61.4
50 | COCCNC(=O)c1cc(-c2ccncc2)nc2ccc(S(=O)(=O)N3CCOCC3)cc12 | -32.3
51 | COC(=O)c1c(-c2ccc(F)cc2)csc1NC(=O)c1ccco1 | 22.9
52 | COc1cccc(CC2(CO)CCN(Cc3cnc(-c4cccc(C)c4)nc3)CC2)c1 | -19.9
53 | O=C(C1=C[C@@H](c2coc3ccccc3c2=O)C[C@@H](OCCCCO)O1)N1CCN(Cc2ccc3c(c2)OCO3)CC1 | -49.7
54 | CCCN(C(=O)Cn1ncc2c(=O)oc3ccccc3c21)c1cccc(C)c1 | -54.3
55 | COc1ccc(OC)c(N2C(=O)NC(=O)C(CCc3ccncc3)(CCc3ccncc3)C2=O)c1 | -41.2
56 | O=C(NN1C(=O)c2ccccc2NC1c1ccc([N+](=O)[O-])o1)c1ccccc1 (stereo not shown) | -9.78
57 | CC(NC(=O)C(=O)N1CCOCC1)C(c1cccs1)N1CCN(c2ccccc2)CC1 (stereo not shown) | 8.31
58 | Cc1ccc(-c2noc(CCC(=O)Nc3ccc4c(c3)OCO4)n2)cc1 | 3.68
59 | Cc1ccc(C(=O)NC(C)c2ccc(-n3ccnc3)cc2)c(C)c1 (stereo not shown) | -57.4
60 | O=C(Oc1c(Cl)cc(Cl)c2cccnc12)c1cccs1 | 1.95
61 | C[C@@H]1C=C[C@](Cc2ccccc2)(C(=O)NCCc2c[nH]c3ccccc23)N1C(=O)c1ccccc1 | -7.94
62 | N#Cc1ccccc1Sc1ccccc1C(=O)Nc1ccc2ccccc2c1 | 15.8
63 | COc1ccc(CN2CCC(N3CC(C)OC(C)C3)CC2)c(OC)c1.O=C(O)C(=O)O (stereo not shown) | -1.98
64 | O=C(/C=C/c1ccc(Cl)cc1)NC(=S)N1C[C@H]2C[C@H](C1)c1cccc(=O)n1C2 | -53.1
65 | COCCCNC(=O)CSc1nc2ccccc2c(=O)n1CCCN1CCCCC1 | 2.04
66 | NC(=O)NC(=O)C(c1ccccc1)N1CCN(S(=O)(=O)c2ccc(Br)s2)CC1 (stereo not shown) | -52.2
67 | CCOC(=O)N1CCN(C(=O)c2ccc(Oc3ccc([N+](=O)[O-])cc3)cc2)CC1 | -68.3
68 | Cc1cc(Br)ccc1NC(=O)CN(C)C(=O)C1CSC2(C)CCC(=O)N12 (stereo not shown) | 11.5
69 | CCC/C=C1/CCCOC(C(=O)NCc2cc(C)n(C)n2)(C(F)(F)F)C1 (stereo not shown) | 5.48

Row | SMILES | hERG current change (%, negative = inhibition) at 10uM [%]
70 | CCCC(=O)NC(=S)Nc1cccc(Cl)c1N1CCCCC1 | 14.1
71 | O=C(NC(=O)N1CCOCC1)c1ccccc1 | 8.08
72 | CCn1ccnc1CN1CCCC(C(=O)c2cc(C)c(OC)c(C)c2)C1 (stereo not shown) | -23.2
73 | CCSc1oc(-c2ccco2)nc1S(=O)(=O)c1ccccc1 | -12.8
74 | CCC(C)C(NC(=O)CCCNC(=O)CCC(=O)OC1O[C@H]2OC3(C)CC[C@H]4[C@H](C)CCC(C1C)C24OO3)C(=O)O (stereo partly shown) | 4.12
75 | CCCCOc1ccc(-n2nc(C)cc2C)nn1 | -16.3
76 | COc1cccc2cc(C(=O)n3ccc(C)n3)c(=O)oc12 | 8.24
77 | CCCCN(CCCC)CCNC(=O)c1cn(CC)c2ccc(S(=O)(=O)N(C)C3CCCCC3)cc2c1=O | -82.5
78 | COc1ccc(CN(Cc2cc3cc(OC)c(OC)cc3[nH]c2=O)C(=O)NC2CCCCC2)cc1 | 7.13
79 | CC(=O)N(C)C1=C(O)c2ccccc2C(=O)C1=O | 22.3
80 | C#Cc1ccc([C@@H]2C=C(C(=O)NC3CC3)O[C@H](OCc3ccc(CO)cc3)C2)cc1 | -3.96
81 | CCN(CC(=O)Nc1cc(Cl)ccc1C)C(=O)CCOc1ccccc1C | 18.4
82 | C=CCn1c(NCc2ccc(OC)cc2O)nc2ccccc21 | -23.1
83 | CCOC(=O)c1c(C)n(-c2ccc(F)cc2)c2ccc(O)cc12 | 16.4
84 | Cc1ccc(C(=O)c2sc3c(c2N)c(=O)[nH]c(=O)n3CCc2ccccc2)cc1 | 12.2
85 | COc1cccc(C(=O)NCC(C)(C)SCc2ccc(F)cc2)c1 | -28.2
86 | CCCc1nc2c(C)cc(C)cc2c(N)c1CC | -59.2
87 | Cc1ccc(-n2c(CSc3nc(C)cc(C)n3)nnc2SCC(=O)NCc2ccco2)cc1 | -38.7
88 | COc1ccc(C(OCC(O)CNCCc2ccccc2)c2ccc(OC)cc2)cc1.O=C(O)C(=O)O (stereo not shown) | -63.7
89 | O=C(c1ccccc1)N1CCC(O)(c2cccnc2)CC1 | 16.1
90 | Cc1cccc2c1N(C)C(=O)C2=O | 17.1
91 | CC[n+]1ccccc1/C=C/Nc1ccccc1.[I-] | -44.7
